# Reference: PubChem BioAssay AID1159580 (chemical genetic matrix, 2015)
# About 2,000 (36%) of roughly 5,500 compounds were called active. About 18% were inconclusive and are not listed. The list shows a part of the results. A number with no mark means an inactive call. No stated cut-off is given here; in the data, active means normalized growth mostly below about 0.91 (no sharp cut-off); inconclusive means no clear call, values can overlap the other calls; inactive means mostly above about 0.92.
# Test: chemical genetic growth profiling, strain panel (AID 1159580);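 further: tested at 20 µM; growth read once vehicle control cultures reached saturation at 30 °C; 1 = growth at the plate median or of vehicle wells; lower values mean less growth of the strain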
# Conditions: S. cerevisiae deletion strains, growth OD
# [1] = locus YAR019C, strain CDC15, hits give low values
# [2] = locus YBL105C, strain PKC1, hits give low values
# [3] = locus YBR135W, strain CKS1, hits give low values
# [4] = locus YBR136W, strain MEC1, hits give low values
# [5] = locus YBR160W, strain CDC28, hits give low values
# [6] = locus YDL017W, strain CDC7, hits give low values
# [7] = locus YDL028C, strain MPS1, hits give low values
# [8] = locus YDL101C, strain DUN1, hits give low values
# [9] = locus YDL108W, strain KIN28, hits give low values
# [10] = locus YDL132W, strain cdc53, hits give low values
# [11] = locus YDL214C, strain PRR2, hits give low values
# [12] = locus YDR052C, strain DBF4, hits give low values
# [13] = locus YDR054C, strain cdc34, hits give low values
# [14] = locus YDR226W, strain ADK1, hits give low values
# [15] = locus YDR477W, strain SNF1, hits give low values
# [16] = locus YER123W, strain YCK3, hits give low values
# [17] = locus YER133W, strain GLC7, hits give low values
# [18] = locus YFL009W, strain cdc4, hits give low values
# [19] = locus YFL029C, strain CAK1, hits give low values
# [20] = locus YFR003C, strain YPI1, hits give low values
# [21] = locus YFR019W, strain FAB1, hits give low values
# [22] = locus YFR028C, strain CDC14, hits give low values
# [23] = locus YGR040W, strain KSS1, hits give low values
# [24] = locus YGR052W, strain FMP48, hits give low values
# [25] = locus YGR092W, strain DBF2, hits give low values
# [26] = locus YHR030C, strain SLT2, hits give low values
# [27] = locus YHR079C, strain IRE1, hits give low values
# [28] = locus YHR082C, strain KSP1, hits give low values
# [29] = locus YHR205W, strain SCH9, hits give low values
# [30] = locus YIL147C, strain SLN1, hits give low values
# [31] = locus YJL095W, strain BCK1, hits give low values
# [32] = locus YJL128C, strain PBS2, hits give low values
# [33] = locus YJL157C, strain FAR1, hits give low values
# [34] = locus YJR016C, strain ILV3, hits give low values
# [35] = locus YJR066W, strain TOR1 (second series), hits give low values
# [36] = locus YJR066W, strain TOR1, hits give low values
# [37] = locus YKL048C, strain ELM1, hits give low values
# [38] = locus YKL067W, strain YNK1, hits give low values
# [39] = locus YKL101W, strain HSL1, hits give low values
# [40] = locus YKL193C, strain SDS22, hits give low values
# [41] = locus YKL203C, strain TOR2, hits give low values
# [42] = locus YLR113W, strain HOG1, hits give low values
# [43] = locus YLR133W, strain CKI1, hits give low values
# [44] = locus YLR403W, strain SFP1, hits give low values
# [45] = locus YML070W, strain DAK1, hits give low values
# [46] = locus YMR001C, strain CDC5, hits give low values
# [47] = locus YMR205C, strain PFK2 (second series), hits give low values
# [48] = locus YMR277W, strain FCP1, hits give low values
# [49] = locus YNL006W, strain LST8, hits give low values
# [50] = locus YNL020C, strain ARK1, hits give low values
# [51] = locus YNL161W, strain CBK1, hits give low values
# [52] = locus YNL183C, strain NPR1, hits give low values
# [53] = locus YNL207W, strain RIO2, hits give low values
# [54] = locus YNL222W, strain SSU72, hits give low values
# [55] = locus YNL307C, strain MCK1 (second series), hits give low values
# [56] = locus YOL078W, strain AVO1, hits give low values
# [57] = locus YOL136C, strain PFK27, hits give low values
# [58] = locus YOR061W, strain CKA2, hits give low values
# [59] = locus YOR119C, strain RIO1, hits give low values
# [60] = locus YOR231W, strain MKK1, hits give low values
# [61] = locus YOR329C, strain SCD5, hits give low values
# [62] = locus YPL031C, strain PHO85, hits give low values
# [63] = locus YPL153C, strain RAD53, hits give low values
# [64] = locus YPL204W, strain HRR25, hits give low values
# [65] = locus YPL209C, strain IPL1, hits give low values
# [66] = locus YPL256C, strain CLN2, hits give low values
# [67] = locus YPR025C, strain CCL1, hits give low values
# [68] = locus YPR106W, strain ISR1, hits give low values
# [69] = locus YPR111W, strain DBF20, hits give low values
# [70] = strain NNK1, hits give low values
# [71] = strain TSCII, hits give low values
smiles,measurement,setting,value
Brc1ccc(-c2csc(-c3cccnc3)n2)cc1,normalized growth,[1],0.879 (active)
same,normalized growth,[2],0.921
same,normalized growth,[3],0.898
same,normalized growth,[4],0.913
same,normalized growth,[5],0.904
same,normalized growth,[6],0.906
same,normalized growth,[7],0.916
same,normalized growth,[8],0.887 (active)
same,normalized growth,[9],0.904
same,normalized growth,[10],0.854 (active)
same,normalized growth,[11],0.741
same,normalized growth,[12],0.894 (active)
same,normalized growth,[13],0.847 (active)
same,normalized growth,[14],0.884 (active)
same,normalized growth,[15],0.624 (active)
same,normalized growth,[16],0.606 (active)
same,normalized growth,[17],0.561 (active)
same,normalized growth,[18],0.867 (active)
same,normalized growth,[19],0.872 (active)
same,normalized growth,[20],0.904
same,normalized growth,[21],0.677 (active)
same,normalized growth,[22],0.875 (active)
same,normalized growth,[23],0.59 (active)
same,normalized growth,[24],0.704
same,normalized growth,[25],0.456 (active)
same,normalized growth,[26],0.519 (active)
same,normalized growth,[27],0.637
same,normalized growth,[28],0.695
same,normalized growth,[29],0.643
same,normalized growth,[30],0.899
same,normalized growth,[31],0.305 (active)
same,normalized growth,[32],0.951
same,normalized growth,[33],0.735
same,normalized growth,[34],0.878 (active)
same,normalized growth,[35],0.603 (active)
same,normalized growth,[36],0.545
same,normalized growth,[37],0.835
same,normalized growth,[38],0.733 (active)
same,normalized growth,[39],0.784
same,normalized growth,[40],0.864 (active)
same,normalized growth,[41],0.506 (active)
same,normalized growth,[42],0.655 (active)
same,normalized growth,[43],0.767
same,normalized growth,[44],0.563 (active)
same,normalized growth,[45],0.704
same,normalized growth,[46],0.88 (active)
same,normalized growth,[47],0.719 (active)
same,normalized growth,[48],0.873 (active)
same,normalized growth,[49],0.894 (active)
same,normalized growth,[50],0.751
same,normalized growth,[51],0.893 (active)
same,normalized growth,[52],0.55 (active)
same,normalized growth,[53],0.846 (active)
same,normalized growth,[54],0.902
same,normalized growth,[55],0.702
same,normalized growth,[56],0.866 (active)
same,normalized growth,[57],0.709
same,normalized growth,[58],0.792
same,normalized growth,[59],0.54 (active)
same,normalized growth,[60],0.647
same,normalized growth,[61],0.883 (active)
same,normalized growth,[62],0.533 (active)
same,normalized growth,[63],0.449 (active)
same,normalized growth,[64],0.46 (active)
same,normalized growth,[65],0.893 (active)
same,normalized growth,[66],0.679 (active)
same,normalized growth,[67],0.894 (active)
same,normalized growth,[68],0.903
same,normalized growth,[69],0.918
same,normalized growth,[70],0.871 (active)
same,normalized growth,[71],0.86 (active)
Clc1ccccc1-c1csc(-c2ccncc2)n1,normalized growth,[1],0.962
same,normalized growth,[2],0.966
same,normalized growth,[3],0.964
same,normalized growth,[4],0.968
same,normalized growth,[5],0.962
same,normalized growth,[6],0.964
same,normalized growth,[7],0.966
same,normalized growth,[8],0.963
same,normalized growth,[9],0.965
same,normalized growth,[10],0.966
same,normalized growth,[11],0.971
same,normalized growth,[12],0.977
same,normalized growth,[13],0.922
same,normalized growth,[14],0.966
same,normalized growth,[15],0.937
same,normalized growth,[16],0.895
same,normalized growth,[17],0.945
same,normalized growth,[18],0.942
same,normalized growth,[19],0.964
same,normalized growth,[20],0.964
same,normalized growth,[21],0.961
same,normalized growth,[22],0.96
same,normalized growth,[23],0.951
same,normalized growth,[24],1.02
same,normalized growth,[25],0.85
same,normalized growth,[26],0.946
same,normalized growth,[27],0.923
same,normalized growth,[28],1.12
same,normalized growth,[29],1.03
same,normalized growth,[30],0.962
same,normalized growth,[31],0.829
same,normalized growth,[32],0.933
same,normalized growth,[33],0.93
same,normalized growth,[34],0.964
same,normalized growth,[35],0.94
same,normalized growth,[36],1.02
same,normalized growth,[37],0.99
same,normalized growth,[38],0.974
same,normalized growth,[39],0.987
same,normalized growth,[40],0.949
same,normalized growth,[41],0.992
same,normalized growth,[42],0.969
same,normalized growth,[43],0.979
same,normalized growth,[44],0.927
same,normalized growth,[45],0.977
same,normalized growth,[46],0.963
same,normalized growth,[47],0.972
same,normalized growth,[48],0.963
same,normalized growth,[49],0.97
same,normalized growth,[50],0.965
same,normalized growth,[51],0.96
same,normalized growth,[52],1.07
same,normalized growth,[53],0.962
same,normalized growth,[54],0.965
same,normalized growth,[55],0.971
same,normalized growth,[56],0.957
same,normalized growth,[57],0.97
same,normalized growth,[58],0.99
same,normalized growth,[59],0.981
same,normalized growth,[60],0.988
same,normalized growth,[61],0.964
same,normalized growth,[62],0.918
same,normalized growth,[63],0.925
same,normalized growth,[64],0.93
same,normalized growth,[65],0.965
same,normalized growth,[66],1.03
same,normalized growth,[67],0.968
same,normalized growth,[68],0.965
same,normalized growth,[69],0.97
same,normalized growth,[70],0.97
same,normalized growth,[71],0.951
